Measurements published in PubChem BioAssay.
For some assays here: Results with a measured potency or affinity are listed apart. Active and inactive are the calls of the source. Unless noted, how the calls were made is not given here.

Columns and labels:
[1] = antimalarial activity against Dd2 strain (AID 2302;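 active means growth inhibition above 50% at the single 2 µM test dose, taken to imply half-maximal potency below 2 µM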;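 further: 0% = DMSO untreated growth and 100% = chloroquine plus artemisinin killed control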); conditions: P. falciparum Dd2 in RBCs, LDH growth readout, 72 h; at 2 µM; hits give high values
[2] = human hepatoma cell viability loss – ATP luminescence, cytotoxicity control for P. falciparum antimalarial project, primary screen (AID 2303;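 active means inhibition above 50%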;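 further: 0% = DMSO wells and 100% = digitonin-killed cells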); conditions: HepG2 viability, 24-48 h, at 10 µM, hits give high values
[3] = molecular target: L-lactate dehydrogenase (Plasmodium falciparum (isolate CDC / Honduras)) (UniProt Q27743); assay: PfLDH activity inhibition – cell lysate, 3D7 strain, counter-screen for P. falciparum growth inhibition project (AID 2304);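 further: 0% = vehicle and 100% = reference inhibitor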; conditions: P. falciparum 3D7 crude extract, LDH APAD/NBT absorbance; at 2 µM; hits give high values
[4] = inhibition of 3D7 malaria parasite growth – strain 3D7 (AID 2306);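 further: 0% = DMSO wells and 100% = chloroquine plus artemisinin control wells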; conditions: P. falciparum 3D7 erythrocytic growth, LDH absorbance, 72 h; at 2 µM; hits give high values
[5] = molecular target: Calcium-dependent protein kinase 1 (Plasmodium falciparum (isolate 3D7)) (UniProt P62344); assay: PfCDPK1 kinase inhibitors, biochemical, TCAMS library (AID 1159585; cut-off not given, nearly all actives have IC50 up to about 0.98 µM;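 further: inhibitors leave more ATP so luminescence rises with inhibition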); conditions: recombinant PfCDPK1, Kinase-Glo ATP depletion luminescence
[6] = molecular target: Plasmodium falciparum protein kinase 6 (PK6, PF3D7_1337100) (UniProt Q8IDW1); assay: PfPK6 kinase inhibitors, biochemical, TCAMS library (AID 1159586); conditions: recombinant PfPK6, Kinase-Glo ATP depletion luminescence
[7] = molecular target: Protein kinase 7 (PK7), Plasmodium falciparum 3D7 (PF3D7_0213400) (UniProt Q7YTF7); assay: inhibition of Plasmodium PK7 catalytic activity – biochemical, TCAMS antimalarial set, Kinase-Glo luminescence (AID 1159587); conditions: recombinant PfPK7, Kinase-Glo ATP depletion luminescence
[8] = molecular target: Calcium-dependent protein kinase 4 (Plasmodium falciparum (isolate 3D7)) (UniProt Q8IBS5); assay: PfCDPK4 kinase inhibitors, biochemical, TCAMS library (AID 1159588; cut-off not given, nearly all actives have IC50 up to about 0.91 µM); conditions: recombinant PfCDPK4, Kinase-Glo ATP depletion luminescence
Calcium-dependent protein kinase 4 (Plasmodium falciparum (isolate 3D7)), sequence (Q8IBS5 whole entry, looked up): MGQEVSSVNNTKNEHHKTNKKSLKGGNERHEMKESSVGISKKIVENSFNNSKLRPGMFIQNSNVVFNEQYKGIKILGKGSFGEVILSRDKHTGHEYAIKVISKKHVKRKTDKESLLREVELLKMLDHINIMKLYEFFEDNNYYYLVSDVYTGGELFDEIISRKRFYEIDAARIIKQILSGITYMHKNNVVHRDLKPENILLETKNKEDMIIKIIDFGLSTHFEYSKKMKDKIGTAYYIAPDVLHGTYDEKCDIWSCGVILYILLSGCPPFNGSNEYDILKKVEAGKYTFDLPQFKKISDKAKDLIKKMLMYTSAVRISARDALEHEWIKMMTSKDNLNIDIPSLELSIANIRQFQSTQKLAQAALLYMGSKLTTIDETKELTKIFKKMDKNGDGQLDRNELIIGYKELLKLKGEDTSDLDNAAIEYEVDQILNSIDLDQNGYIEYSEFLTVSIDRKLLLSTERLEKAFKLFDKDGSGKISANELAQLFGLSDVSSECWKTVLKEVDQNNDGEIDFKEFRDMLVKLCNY

Protein kinase 7 (PK7), Plasmodium falciparum 3D7 (PF3D7_0213400), sequence (Q7YTF7 1-343): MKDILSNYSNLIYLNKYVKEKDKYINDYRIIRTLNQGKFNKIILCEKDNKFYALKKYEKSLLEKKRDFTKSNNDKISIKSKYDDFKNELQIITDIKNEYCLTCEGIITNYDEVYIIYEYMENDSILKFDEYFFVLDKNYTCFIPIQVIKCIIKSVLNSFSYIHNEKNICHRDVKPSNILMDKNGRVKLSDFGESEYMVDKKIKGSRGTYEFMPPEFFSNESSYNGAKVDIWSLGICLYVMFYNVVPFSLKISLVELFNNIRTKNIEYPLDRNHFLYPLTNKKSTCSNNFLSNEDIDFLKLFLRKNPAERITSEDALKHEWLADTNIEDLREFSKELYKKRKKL
Calcium-dependent protein kinase 1 (Plasmodium falciparum (isolate 3D7)), sequence (P62344 whole entry, looked up): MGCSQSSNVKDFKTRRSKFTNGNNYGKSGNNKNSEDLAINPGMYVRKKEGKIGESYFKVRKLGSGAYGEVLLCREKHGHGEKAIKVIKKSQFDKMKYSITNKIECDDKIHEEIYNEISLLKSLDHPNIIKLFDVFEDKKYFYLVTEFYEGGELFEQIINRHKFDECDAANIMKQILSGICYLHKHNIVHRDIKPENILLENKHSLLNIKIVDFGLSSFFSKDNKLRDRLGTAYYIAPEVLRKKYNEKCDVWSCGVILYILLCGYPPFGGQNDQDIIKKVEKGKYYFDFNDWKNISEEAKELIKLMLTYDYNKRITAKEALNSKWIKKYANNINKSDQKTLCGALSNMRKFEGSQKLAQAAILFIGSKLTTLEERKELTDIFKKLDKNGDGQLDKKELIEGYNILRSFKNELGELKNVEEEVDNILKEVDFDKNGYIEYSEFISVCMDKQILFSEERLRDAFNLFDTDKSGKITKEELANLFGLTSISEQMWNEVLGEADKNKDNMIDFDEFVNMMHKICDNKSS
L-lactate dehydrogenase (Plasmodium falciparum (isolate CDC / Honduras)), sequence (Q27743 whole entry, looked up): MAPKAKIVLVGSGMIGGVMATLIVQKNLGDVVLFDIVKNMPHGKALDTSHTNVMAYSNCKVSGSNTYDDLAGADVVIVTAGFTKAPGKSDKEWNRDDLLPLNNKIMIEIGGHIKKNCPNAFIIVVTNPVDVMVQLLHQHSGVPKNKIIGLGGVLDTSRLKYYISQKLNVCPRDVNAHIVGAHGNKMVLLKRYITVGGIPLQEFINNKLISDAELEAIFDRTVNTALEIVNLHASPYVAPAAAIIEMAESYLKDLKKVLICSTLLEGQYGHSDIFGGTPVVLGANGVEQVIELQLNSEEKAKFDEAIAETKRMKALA
Plasmodium falciparum protein kinase 6 (PK6, PF3D7_1337100), sequence (Q8IDW1 1-305): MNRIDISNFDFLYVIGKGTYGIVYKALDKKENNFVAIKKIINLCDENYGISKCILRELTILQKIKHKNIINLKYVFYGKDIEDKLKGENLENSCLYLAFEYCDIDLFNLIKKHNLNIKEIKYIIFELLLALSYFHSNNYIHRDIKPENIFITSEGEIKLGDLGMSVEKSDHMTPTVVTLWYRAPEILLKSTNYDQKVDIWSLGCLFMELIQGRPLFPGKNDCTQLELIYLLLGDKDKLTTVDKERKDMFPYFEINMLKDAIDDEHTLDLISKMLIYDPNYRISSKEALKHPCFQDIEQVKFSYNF

Cc1cccc2[nH]c(-c3ccc(-c4ccc(NC(=O)NCc5cccc(F)c5)cc4)cc3)nc12
active: growth inhibition [4] 97%
inactive: growth inhibition [1] 12% | inhibition [2] 46% | inhibition [3] 7% | outcome [5] | outcome [6] | outcome [7] | outcome [8]

Cc1cc(NN=Cc2ccccn2)c2cc(F)ccc2n1
inactive: inhibition [2] 9% | inhibition [3] 5% | outcome [5] | outcome [6] | outcome [7] | outcome [8]
active: growth inhibition [1] 96% | growth inhibition [4] 100%

Cc1ccc(-c2[nH]n3c(=O)c4c(nc3c2C)CCCC4)cc1
active: growth inhibition [1] 87% | growth inhibition [4] 97%
inactive: inhibition [2] 16% | inhibition [3] -1% | outcome [5] | outcome [6] | outcome [7] | outcome [8]

COc1c(C)cc(I)cc1CNCCCNc1cc(=O)c2ccccc2[nH]1
inactive: growth inhibition [1] -2% | inhibition [2] -1% | inhibition [3] 2% | outcome [5] | outcome [6] | outcome [7] | outcome [8]
active: growth inhibition [4] 84%

O=C(Nc1cccc(F)c1)N1CCC(CN2CCOC(c3ccccc3)(c3ccccc3)C2)CC1
active: growth inhibition [1] 97% | growth inhibition [4] 96%
inactive: inhibition [2] 12% | inhibition [3] 7% | outcome [5] | outcome [6] | outcome [7] | outcome [8]

CC1(C)N=C(N)N=C(N)N1OCCCOc1ccc(N)cc1
inactive: inhibition [3] 1% | outcome [5] | outcome [6] | outcome [7] | outcome [8]
active: growth inhibition [1] 95% | inhibition [2] 66% | growth inhibition [4] 96%

COc1cccc(-c2cccc(CNC3CCN(CC4Cn5c(=O)ccc6ccc(F)c4c65)CC3)c2)c1 (stereo unspecified)
active: growth inhibition [4] 99%
inactive: growth inhibition [1] 15% | inhibition [2] 23% | inhibition [3] 4% | outcome [5] | outcome [6] | outcome [7] | outcome [8]

COc1ccc2c(NN=CC=Cc3ccccc3)ccnc2c1
inactive: inhibition [2] 9% | inhibition [3] 4% | outcome [5] | outcome [6] | outcome [7] | outcome [8]
active: growth inhibition [1] 100% | growth inhibition [4] 100%

Cc1ccnc(Nc2nc(-c3ccccn3)cs2)c1
inactive: inhibition [2] 45% | inhibition [3] -4% | outcome [5] | outcome [6] | outcome [7] | outcome [8]
active: growth inhibition [1] 87% | growth inhibition [4] 100%

Cc1cc(Oc2cc(NC(=O)c3sc4ncn(Cc5ccccc5F)c(=O)c4c3C)cc([N+](=O)[O-])c2)ccc1Cl
active: growth inhibition [4] 94%
inactive: growth inhibition [1] 24% | inhibition [2] 2% | inhibition [3] 3% | outcome [5] | outcome [6] | outcome [7] | outcome [8]

CN1C(=C2SC(=Nc3ccc4ncccc4c3)N(Cc3ccccc3)C2=O)Sc2ccc(Cl)cc21
active: growth inhibition [1] 75% | growth inhibition [4] 99%
inactive: inhibition [2] 4% | inhibition [3] -2% | outcome [5] | outcome [6] | outcome [7] | outcome [8]

CSc1cccc(Nc2nc3ccc(S(=O)(=O)NC(C)C(C)C)cc3n2[C@H](C)C(C)(C)C)c1 (stereo partly specified)
active: growth inhibition [1] 98% | growth inhibition [4] 97%
inactive: inhibition [2] -10% | inhibition [3] 0% | outcome [5] | outcome [6] | outcome [7] | outcome [8]

CC(C)(c1ccccc1)c1ccc(O)c(CN2CCOCC2)c1
inactive: inhibition [2] -7% | inhibition [3] 2% | outcome [5] | outcome [6] | outcome [7] | outcome [8]
active: growth inhibition [1] 88% | growth inhibition [4] 99%

COc1ccc(C=NNc2cc(C)nc3ccc(OC)cc23)c(OC)c1
active: growth inhibition [1] 95% | growth inhibition [4] 100%
inactive: inhibition [2] 23% | inhibition [3] -5% | outcome [5] | outcome [6] | outcome [7] | outcome [8]

Cc1cc(OCCCN2CCC(NS(=O)(=O)c3cccc(Br)c3)C2)c2ccccc2n1 (stereo unspecified)
inactive: growth inhibition [1] 40% | inhibition [2] 13% | inhibition [3] 3% | outcome [5] | outcome [6] | outcome [7] | outcome [8]
active: growth inhibition [4] 86%

O=C(NCCN1CCCC1)c1ccc(-c2ccc(-c3nc4ccc(C(F)(F)F)cc4[nH]3)s2)cc1
inactive: inhibition [2] 31% | inhibition [3] 4% | outcome [5] | outcome [6] | outcome [7] | outcome [8]
active: growth inhibition [1] 65% | growth inhibition [4] 97%

Cc1ccc2nc(C)n(C3CCN(C(=O)Cc4ccc(F)c(F)c4)CC3)c2c1
active: growth inhibition [1] 100% | growth inhibition [4] 100%
inactive: inhibition [2] 4% | inhibition [3] 0% | outcome [5] | outcome [6] | outcome [7] | outcome [8]

CCN(CC)CCN(Cc1ccc(-c2ccc(C(F)(F)F)cc2)cc1)C(=O)Cn1c(CCc2cccc(F)c2F)cc(=O)c2c1CCCC2
inactive: inhibition [3] 1% | outcome [5] | outcome [6] | outcome [7] | outcome [8]
active: growth inhibition [1] 95% | inhibition [2] 93% | growth inhibition [4] 100%

COc1ccc(C2CC(c3cccs3)=NN2C(=O)c2ccccc2)cc1OC (stereo unspecified)
active: growth inhibition [1] 83% | growth inhibition [4] 99%
inactive: inhibition [2] 5% | inhibition [3] 5% | outcome [5] | outcome [6] | outcome [7] | outcome [8]

Cc1cc(Nc2ccc3ccccc3c2)n2ncnc2n1
inactive: inhibition [2] 11% | inhibition [3] -2% | outcome [5] | outcome [6] | outcome [7] | outcome [8]
active: growth inhibition [1] 95% | growth inhibition [4] 96%

Fc1ccc(-c2cncc(-c3ccc(F)cc3)n2)cc1
inactive: inhibition [2] 7% | inhibition [3] 2% | outcome [5] | outcome [6] | outcome [7] | outcome [8]
active: growth inhibition [1] 94% | growth inhibition [4] 99%

COc1ccc2nc3cc(Cl)ccc3c(NCCNCC(O)CO)c2n1 (stereo unspecified)
inactive: inhibition [2] 12% | inhibition [3] 2% | outcome [5] | outcome [6] | outcome [7] | outcome [8]
active: growth inhibition [1] 101% | growth inhibition [4] 100%

Cc1cc(NC2CCCC2)nc(Nc2ccc(F)cc2)n1
inactive: inhibition [2] 22% | inhibition [3] -3% | outcome [5] | outcome [6] | outcome [7] | outcome [8]
active: growth inhibition [1] 74% | growth inhibition [4] 100%

O=C(/C=C/c1ccc2ccccc2c1)NCC1(c2ccc(-c3ccccc3)cc2)CCOCC1
active: growth inhibition [4] 95%
inactive: growth inhibition [1] 34% | inhibition [2] 9% | inhibition [3] 0% | outcome [5] | outcome [6] | outcome [7] | outcome [8]

Cc1cccc2[nH]c(-c3cccc(-c4ccc(NC(=O)c5cnccc5C(F)(F)F)cc4)c3)nc12
active: inhibition [2] 60% | growth inhibition [4] 100%
inactive: growth inhibition [1] 37% | inhibition [3] -3% | outcome [5] | outcome [6] | outcome [7] | outcome [8]

CC(C)c1ccc2oc(-c3ccc(NC(=O)c4ccc([N+](=O)[O-])o4)cc3)nc2c1
active: growth inhibition [1] 95% | inhibition [2] 99% | growth inhibition [4] 100%
inactive: inhibition [3] 6% | outcome [5] | outcome [6] | outcome [7] | outcome [8]

CCN(CC)CCN(Cc1ccc(-c2ccc(C(F)(F)F)cc2)cc1)C(=O)Cn1c(CCc2cccc(F)c2F)nc(=O)c2ccccc21
active: growth inhibition [1] 60% | growth inhibition [4] 97%
inactive: inhibition [2] 49% | inhibition [3] -3% | outcome [5] | outcome [6] | outcome [7] | outcome [8]

Nc1nc(N)c2c(ccc3c2ccn3Cc2ccc(Cl)cc2)n1
active: growth inhibition [1] 99% | inhibition [2] 100% | growth inhibition [4] 100%
inactive: inhibition [3] 0% | outcome [5] | outcome [6] | outcome [7] | outcome [8]

CC1=C(C(=O)Nc2ccc(Cl)cc2)C(c2ccncc2)n2nc(C(F)(F)F)nc2N1 (stereo unspecified)
inactive: growth inhibition [1] 49% | inhibition [2] 25% | inhibition [3] -5% | outcome [5] | outcome [6] | outcome [7] | outcome [8]
active: growth inhibition [4] 87%

COc1cc(NC(=O)c2ccc3c(=O)n(Cc4ccccc4)c(=S)[nH]c3c2)cc(OC)c1OC
inactive: growth inhibition [1] 47% | inhibition [2] 6% | inhibition [3] -3% | outcome [5] | outcome [6] | outcome [7] | outcome [8]
active: growth inhibition [4] 94%

CC(=O)Nc1ccc(S(=O)(=O)Nc2ccc(Nc3nc(C)cc(N4CCCCC4)n3)cc2)cc1
inactive: inhibition [2] 23% | inhibition [3] 0% | outcome [5] | outcome [6] | outcome [7] | outcome [8]
active: growth inhibition [1] 54% | growth inhibition [4] 89%

COc1cc(OC)nc(C(Sc2ccc(NC(=O)c3cccs3)cc2)c2ccccc2)n1 (stereo unspecified)
active: growth inhibition [1] 96% | growth inhibition [4] 97%
inactive: inhibition [2] 7% | inhibition [3] -1% | outcome [5] | outcome [6] | outcome [7] | outcome [8]

COc1ccc(-c2cc(C(=O)N3CCc4ccccc43)c3ccccc3n2)cc1OC
active: growth inhibition [4] 85%
inactive: growth inhibition [1] 48% | inhibition [2] 5% | inhibition [3] 3% | outcome [5] | outcome [6] | outcome [7] | outcome [8]

O=C(/C=C/c1ccc(Cl)c(Cl)c1)NC1CCC(CN2CCC(c3nc4ncccc4[nH]3)CC2)CC1 (stereo unspecified)
active: growth inhibition [4] 101%
inactive: growth inhibition [1] 2% | inhibition [2] 7% | inhibition [3] -1% | outcome [5] | outcome [6] | outcome [7] | outcome [8]

O=C(/C=C/c1ccc(Cl)c(Cl)c1)N1CCC(CN2CCC(Cc3cc4ccccc4[nH]3)CC2)CC1
active: growth inhibition [1] 56% | growth inhibition [4] 96%
inactive: inhibition [2] 49% | inhibition [3] -3% | outcome [5] | outcome [6] | outcome [7] | outcome [8]

Cc1cc(N2CCCC2)nc(Nc2ccc(NC(=O)c3ccc4c(c3)OCO4)cc2)n1
active: growth inhibition [1] 67% | growth inhibition [4] 101%
inactive: inhibition [2] 26% | inhibition [3] -4% | outcome [5] | outcome [6] | outcome [7] | outcome [8]

COc1ccc2nccc([C@@H](O)CN3CCC(NCCOc4ccccc4[N+](=O)[O-])CC3)c2c1
active: growth inhibition [1] 98% | growth inhibition [4] 100%
inactive: inhibition [2] 4% | inhibition [3] -2% | outcome [5] | outcome [6] | outcome [7] | outcome [8]
